Screening results as filed in PubChem BioAssay.
The entries come from a sample that favours hits as a whole.
Pf apPOL block: Pf-apPOL inhibitors, biochemical, fluorescence; AID 1794808, 2022; Plasmodium falciparum apicoplast DNA polymerase (apPOL); inhibition, % at 10 µM; hit rate 0.25% among 210,000; Recombinant Pf-apPOL, molecular beacon fluorescence, 1.5 h
mHTT CaM bind: mutant huntingtin-calmodulin interaction inhibitors – biochemical, AlphaScreen, primary screen; P42858; AlphaScreen His-mHTT/GST-CaM binding, luminescence; inhibition, % at 15 µM; hit rate 3.6% among 190,000; AID 1671202, 2021
Numbers stand for hits; n = inactive; x = not tested or not shown. Rule as the data show it: active = inhibition above about 50%; inactive = the rest.

SMILES	Pf apPOL block	mHTT CaM bind
O=C(c1ccc(F)c(Cl)c1)N1CCC2(CC1)NC(=O)N(Cc1ccc(F)cc1)C2=O	n	n
CC1CCC(C(=O)NC2CCc3[nH]c4ccc(Br)cc4c3C2)CC1 (stereo unspecified)	n	97
CCCC(=O)Nc1ccc(NC(=O)C(C)(c2ccccc2)c2ccccc2)cc1	n	n
O=C(NC(c1cccs1)c1ccc2cccnc2c1O)C1CCCCC1 (stereo unspecified)	n	97
Fc1ccc(-c2noc(-c3ncn4c3COC(c3ccccc3Cl)C4)n2)cc1 (stereo unspecified)	n	n
CC(=O)N1CCN(CC(=O)N2N=C(c3ccc(C)cc3)CC2c2ccc(C)cc2)CC1 (stereo unspecified)	n	71
COc1ccc(-c2c3c(=O)n(C)c(=O)n(C)c3cn2C2CCCCC2)cc1	67.0	n
O=C1NN(c2ccc(F)cc2)C(=O)/C1=C/c1cccc([N+](=O)[O-])c1	n	n
CCOc1ccccc1CN1CCc2nc(N3CCOCC3)ncc2C1	n	n
C(=Nc1ccc2c(c1)OCO2)c1cccs1	n	x
CCCCCCNC(=O)N1C/C=C\C(c2ccc(OC)cc2)N(Cc2ccc(F)cc2)C(=O)C1 (stereo unspecified)	n	n
CC1(C)CC(=O)C2=C(C1)Nc1ncnn1C2c1ccccc1 (stereo unspecified)	n	n
Cc1ccc(C)c(N2CCN(Cc3cc4c(cc3[N+](=O)[O-])OCO4)CC2)c1	n	n
COCCNC(=O)C1COC2(CCC(C)CC2)N1C(=O)c1ccccc1F (stereo unspecified)	n	n
c1ccc(Nc2nc(-c3ccc4c(c3)OCO4)cs2)nc1	n	n
CCCC(=O)NC(c1ccc(Cl)cc1Cl)c1ccc2cccnc2c1O (stereo unspecified)	n	100
Cc1cc(C)n2nc(SC(C)C(=O)NCc3ccccc3Cl)nc2n1 (stereo unspecified)	59.9	n
Cc1ccccc1-c1nc2s/c(=C\c3cccs3)c(=O)n2n1	n	n
CCC(=O)N1CCCC(c2ccnc(Nc3ccc(C)cc3)n2)C1 (stereo unspecified)	n	56
O=[N+]([O-])c1cccc(C2NNC(=S)S2)c1 (stereo unspecified)	x	n
CNc1cc(Nc2cccc(C)c2)c2c3c(onc13)-c1ccccc1C2=O	n	89
CC1=C(C#N)C(=O)N(C)C(=O)/C1=C\c1ccc(-c2ccc(Br)cc2C(=O)O)o1	n	n
COc1cc(OC)c2ccc(=O)oc2c1C(CCN1CCCCC1)c1ccc(N(C)C)cc1 (stereo unspecified)	n	n
N#Cc1cccc(S(=O)(=O)N2CCC3(C2)C(=O)Nc2ccccc23)c1 (stereo unspecified)	n	n
CN(C)CCNC(=O)CN1C(=O)/C(=C/c2ccc(Cl)cc2)Sc2ccccc21	n	n
SMILES	Pf apPOL block	mHTT CaM bind
Cc1ccc2nc(N3CCC(C(=O)NCc4cccs4)CC3)[nH]c2c1	n	n
O=C(/C=C/c1ccc(-c2ccc([N+](=O)[O-])cc2)o1)c1ccco1	n	n
O=C(NCC1CCCO1)c1cc2n(n1)C(C(F)(F)F)CC(c1ccco1)N2 (stereo unspecified)	n	n
COc1ccc(-n2c(C)ccc2C)c(N)c1	n	54
CNc1nccc(N2CCC(CC(=O)NCc3ccccc3C(F)(F)F)CC2)n1	n	n
Cc1ccc(Br)cc1N1CCC(C(=O)Nc2cccc(F)c2)C1=O (stereo unspecified)	n	n
Cc1ccc(C)c(NCC(O)Cn2c(C)c(C)c3ccccc32)c1 (stereo unspecified)	n	95
CCn1c(=O)c(NCCCN2CCCc3ccccc32)nc2ccncc21	n	67
CC(C)C1C(=O)N(Cc2cn(CCC3OCCCO3)nn2)CCS(=O)(=O)N1Cc1ccc(-c2ccc(Cl)cc2)cc1 (stereo unspecified)	n	n
CC(C)Cn1c(C(=O)N2CCOCC2)cc2sccc21	n	n
COc1ccccc1NC(=O)c1cc(S(=O)(=O)NCCc2ccc(Cl)cc2)ccc1F	n	n
Cc1ccccc1Cn1cc(NC(=O)c2cc(-c3ccc(Cl)c(Cl)c3)on2)cn1	n	n
Cc1ccccc1C1=N/C(=C\c2sccc2C)C(=O)O1	n	n
Cc1ccc2c(c1)CCCN2CC(=O)Nc1ccc(Cl)cc1C(=O)NCc1cccs1	n	x
COc1ccc(S(=O)(=O)n2cnc3cc([N+](=O)[O-])ccc32)cc1	n	n
O=C(Nc1ccc(C2(C(=O)NCc3cccc(F)c3)CCCCC2)cc1)C1CC1	n	n
COc1ccc(N2CCN(C(=O)c3sc4cccc(F)c4c3OC)CC2)cc1	n	63.9
CC(Oc1ccc(Cl)cc1Cl)c1n[nH]c(=S)n1-c1ccccc1 (stereo unspecified)	n	x
CC12CCC(CC1N)C2 (stereo unspecified)	n	54.5
COc1cc2c(cc1OC)C(C(=O)NCCCOC(C)C)C1c3ccccc3CCN1C2=O (stereo unspecified)	n	n
Cc1cc(Br)cc2c1NC(=O)C2(O)N1CCOCC1 (stereo unspecified)	n	n
Cc1cc2c(cc(C(=O)NCc3ccccn3)n2CC2CCC2)s1	n	56.7
CC(=O)Nc1ccc(C(=O)NCc2ccc(F)cc2)c(N2CCOCC2)c1	n	n
COc1cc(OC)c(OC)cc1/C=C1/CCC/C(=C\c2cc(OC)c(OC)cc2OC)C1=O	n	64
CCOc1ccccc1NC(=O)c1cc(S(=O)(=O)NCCc2ccc(Cl)cc2)ccc1F	n	56.0
SMILES	Pf apPOL block	mHTT CaM bind
COc1cc(Br)c(S(=O)(=O)N2CCN(c3ccc(C)c(C)c3)CC2)cc1OC	n	53
N#CC1=C(S)NC(O)(c2ccccc2)C([n+]2ccccc2)C1c1ccccc1F (stereo unspecified)	n	56
Cc1ccccc1NC(=O)CN1CCC(c2nc(-c3ccncc3)no2)CC1	n	n
COc1ccc(N=c2scc(-c3ccc(OC)cc3F)n2CCO)cc1	n	n
COc1ccc(C2=NN(CN3C(=O)C(=O)c4ccccc43)C(c3ccccc3)C2)cc1 (stereo unspecified)	n	n
COc1ccc(CC(=O)Nc2ccc(Nc3ccccc3)cc2)cc1OC	n	62.2
